Some test systems named below: NLK; PAK1; PAK2; PAK3; PAK4; PAK6; PAK7; PDGFRA; PDGFRB; PDPK1; PFTAIRE2; PHKG1; PHKG2; PIK3C2B.
Common to all, as to conditions: concentration: 1 μM, replicates: in singlicate; n = 1
The next experiment deals with T1, NIM1.
T1 construct: gene MGC42105

A further experiment relates to T2, OSR1.
T2 construct: gene OXSR1

A further experiment concerns T3, PCTK1.
T3 construct: gene CDK16

The subject of the next experiment is T4, PCTK2.
T4 construct: gene CDK17

The next experiment has as its system T5, PCTK3.
T5 construct: gene CDK18

The test system of the next experiment is T6, PFTK1.
T6 construct: gene CDK14
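Also: KINOMEscan kinase panel screen.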

For `Cc1ccc(Nc2ccnc(Nc3ccc(C)c(F)c3)n2)cc1O.Cl` [GW582868], the “%Inh” value in the experiment with NIM1 was 3%; in the experiment with NLK, 62%; in the experiment with OSR1, 8%; in the experiment on PAK1 it was 0%; in the experiment with PAK2, 0%; in the experiment with PAK3, 0%. The “%Inh” value is reported as 0% in the experiment on PAK4; 0% in the experiment with PAK6; 0% with PAK7; 0% with PCTK1; 0% with PCTK2; 20% in the experiment with PCTK3. The “%Inh” value is 3% in the experiment with PDGFRA; 96.9% in the experiment on PDGFRB; 0% in the experiment with PDPK1; 0% in the experiment on PFTAIRE2; 1% in the experiment on PFTK1; 0% with PHKG1. The “%Inh” value in the experiment on PHKG2 and in the experiment with PIK3C2B was 0% each time.

With `CCNC(=O)/C=C/c1n[nH]c2cc(Sc3ccccc3C(=O)NC)ccc12`, the “%Inh” value in the experiment on NIM1 is on record as 2%; with NLK, 57%; in the experiment on OSR1, 0%; in the experiment with PAK1, 0%; in the experiment with PAK2, 0%; in the experiment with PAK3, 0%. For the same molecule, the “%Inh” value is given as 0% with PAK4; 4% in the experiment on PAK6; 20% in the experiment with PAK7; 7% with PCTK1; 0% in the experiment on PCTK2; 10% in the experiment with PCTK3. The “%Inh” value in the experiment with PDGFRA is reported as 100%; with PDGFRB it was 99.9%; with PDPK1, 6%; in the experiment with PFTAIRE2, 0%; in the experiment with PFTK1 it was 13%; with PHKG1 it was 14%. Further, the figures for the “%Inh” value in the experiment on PHKG2 and with PIK3C2B were 19% and 0%, respectively.

On to `Cc1ccc(NC(=O)c2cccc(N3CCCCC3)c2)cc1-c1ccc(C(=O)NCC2CC2)cc1` [GSK1917008], for which the “%Inh” value is listed as 15% in the experiment with NIM1; 5% in the experiment on NLK; 24% in the experiment with OSR1; 14% in the experiment with PAK1; 24% with PAK2; 21% in the experiment with PAK3. Also, the “%Inh” value is on record as 0% in the experiment on PAK4; 0% in the experiment on PAK6; 2% with PAK7; 12% in the experiment with PCTK1; 0% in the experiment with PCTK2; 26% in the experiment with PCTK3. The “%Inh” value worked out at 34% in the experiment on PDGFRA; 98.7% in the experiment on PDGFRB; 5% in the experiment with PDPK1; 28% in the experiment with PFTAIRE2; 33% in the experiment on PFTK1; 0% with PHKG1. Besides, the “%Inh” value with PHKG2 and in the experiment on PIK3C2B was 0% in each case.

Turning to `Cc1ccc(NC(=O)c2ccc(Cl)c(Cl)c2)cc1-c1ccc(C(=O)Nc2ccncc2)cc1` [GSK1398460], the “%Inh” value in the experiment on NIM1 is recorded as 0%; with NLK it was 43%; with OSR1 it was 6%; in the experiment on PAK1, 19%; with PAK2 it was 19%; with PAK3 it was 20%. In addition, the “%Inh” value with PAK4 is reported as 0%; in the experiment with PAK6 it was 0%; with PAK7 it was 1%; in the experiment on PCTK1 it was 0%; in the experiment with PCTK2, 0%; with PCTK3 it was 25%. The “%Inh” value in the experiment with PDGFRA turned out to be 94.6%; in the experiment on PDGFRB it was 100%; with PDPK1 it was 27%; in the experiment on PFTAIRE2, 23%; in the experiment with PFTK1 it was 1%; in the experiment with PHKG1, 0%. The “%Inh” value with PHKG2 and with PIK3C2B was 0% in each case.

Consider `Cn1cc(-c2ccc3c(c2)CCN3C(=O)Cc2cc(F)cc(F)c2F)c2c(N)ncnc21` [GSK2634140], for which the “%Inh” value in the experiment with NIM1 turned out to be 8%; in the experiment with NLK, 0%; in the experiment with OSR1, 14%; in the experiment on PAK1, 16%; in the experiment on PAK2, 12%; with PAK3, 35%. In addition, the “%Inh” value worked out at 0% in the experiment on PAK4; 0% with PAK6; 0% in the experiment with PAK7; 6% with PCTK1; 0% in the experiment on PCTK2; 7% in the experiment with PCTK3. Further, the “%Inh” value in the experiment with PDGFRA was 59%; in the experiment with PDGFRB, 98%; in the experiment with PDPK1, 0%; with PFTAIRE2, 3%; with PFTK1 it was 10%; with PHKG1, 0%. Further, the “%Inh” value is given as 0% in the experiment on PHKG2 and 82% in the experiment on PIK3C2B.

`Nc1ncc(-c2ccc3nccc(-c4ccncc4)c3c2)cc1S(=O)(=O)N1CCCCC1` [GSK1693850]: the “%Inh” value is 0% with NIM1; 13% with NLK; 5% in the experiment on OSR1; 18% in the experiment on PAK1; 8% in the experiment with PAK2; 14% with PAK3. The “%Inh” value in the experiment with PAK4 came out at 0%; in the experiment on PAK6, 0%; with PAK7, 18%; with PCTK1, 0%; with PCTK2 it was 26%; in the experiment on PCTK3, 0%. The “%Inh” value in the experiment on PDGFRA worked out at 0%; with PDGFRB it was 22%; with PDPK1, 0%; in the experiment with PFTAIRE2, 48%; in the experiment with PFTK1, 47%; with PHKG1 it was 0%. The figures for the “%Inh” value in the experiment on PHKG2 and with PIK3C2B were 14% and 100%, respectively.

`CC(C)(C)c1ccc(C(=O)Nc2cn3cc(-n4ccnc4)ccc3n2)cc1`: the “%Inh” value in the experiment with NIM1 was found to be 3%; with NLK, 0%; in the experiment with OSR1, 0%; in the experiment on PAK1 it was 30%; in the experiment on PAK2, 42%; with PAK3 it was 20%. In addition, the “%Inh” value is recorded as 10% in the experiment with PAK4; 6% with PAK6; 0% in the experiment on PAK7; 6% in the experiment on PCTK1; 14% with PCTK2; 0% with PCTK3. Also, the “%Inh” value was 61% with PDGFRA; 96.9% with PDGFRB; 1% with PDPK1; 8% with PFTAIRE2; 10% in the experiment with PFTK1; 40% with PHKG1. The “%Inh” value was 13% in the experiment on PHKG2 and 0% with PIK3C2B.

In the case of `CNc1nccc(-c2ccc3c(N)n[nH]c3c2)n1` [GSK2206003], the “%Inh” value in the experiment with NIM1 is 15%; in the experiment with NLK it was 14%; in the experiment with OSR1 it was 18%; in the experiment with PAK1, 4%; in the experiment on PAK2 it was 9%; with PAK3, 48%. Moreover, the “%Inh” value in the experiment with PAK4 amounted to 4%; in the experiment on PAK6, 5%; in the experiment on PAK7, 9%; in the experiment on PCTK1 it was 0%; with PCTK2, 19%; with PCTK3 it was 18%. Also, the “%Inh” value with PDGFRA amounted to 13%; in the experiment with PDGFRB, 77%; in the experiment with PDPK1 it was 62%; in the experiment with PFTAIRE2, 16%; in the experiment on PFTK1 it was 10%; with PHKG1, 6%. The “%Inh” value in the experiment with PHKG2 amounted to 43%; in the experiment on PIK3C2B it was 0%.

Consider `Cl.N#CCc1ccc(Nc2nccc(Nc3ccc(Oc4ccccc4)cc3)n2)cc1` [GW639905], for which the “%Inh” value with NIM1 is 14%; in the experiment with NLK, 0%; in the experiment with OSR1, 11%; in the experiment on PAK1, 0%; in the experiment with PAK2, 10%; with PAK3, 47%. Besides, the “%Inh” value in the experiment on PAK4 came to 0%; in the experiment on PAK6, 0%; in the experiment on PAK7, 0%; with PCTK1, 0%; with PCTK2 it was 0%; in the experiment with PCTK3, 8%. For the same molecule, the “%Inh” value with PDGFRA is listed as 31%; in the experiment with PDGFRB, 99.6%; in the experiment with PDPK1 it was 17%; with PFTAIRE2, 4%; in the experiment with PFTK1 it was 0%; in the experiment with PHKG1, 0%. Further, the “%Inh” value in the experiment on PHKG2 and in the experiment on PIK3C2B was 0% in each case.

With `Cc1ccc(NC(=O)c2ccnc(N3CCCCC3)c2)cc1-c1ccc(C(=O)NCC2CC2)cc1` [GW775610], the “%Inh” value amounted to 8% in the experiment with NIM1; 15% in the experiment on NLK; 0% with OSR1; 0% with PAK1; 0% in the experiment on PAK2; 15% in the experiment with PAK3. The “%Inh” value is on record as 17% in the experiment with PAK4; 0% in the experiment on PAK6; 0% in the experiment with PAK7; 73% with PCTK1; 15% in the experiment with PCTK2; 0% in the experiment on PCTK3. For the same molecule, the “%Inh” value in the experiment on PDGFRA was found to be 59%; in the experiment with PDGFRB, 98.3%; with PDPK1, 0%; with PFTAIRE2, 19%; in the experiment on PFTK1 it was 0%; in the experiment on PHKG1 it was 0%. Besides, the figures for the “%Inh” value in the experiment with PHKG2 and in the experiment with PIK3C2B were 0% and 18%, respectively.

These data come from paper PMC5540273 (PLoS ONE, 2017).
